Source: PubChem BioAssay
Only a selection was taken, and hits are over-represented in it overall.
CapD inh: inhibitors of Bacillus anthracis CapD enzyme. purified CapD enzyme, fluorescence intensity read-out; active compounds read low. 140,000 tested, 0.23% active. z-score (test concentration not listed); in the data active = z-score mostly below about -2.9, no sharp cut-off; inactive = mostly above about -1.9
* marks the source's active call; other numbers are inactive results.

SMILES | CapD inh
N=S(N)c1c(O)c2ccccc2oc1=O (stereo unspecified) | 0.025
CC(=O)Nc1ccc([N+](=O)[O-])cc1 | -1.6
COC(=O)c1noc(C)c1C(=O)/C=C/N1CCCCC1 | 8.3
O=C(COC(=O)c1cc2c3c(c1)C1C=CCC1CN3CC1CC=CC21)c1ccc([N+](=O)[O-])cc1 (stereo unspecified) | 5.9
O=C(NN1S(=O)(=O)c2ccccc2S1(=O)=O)c1ccc(Br)cc1 | 0.28
Cc1ccn(CCC(=O)Nc2ccc(F)cc2F)n1 | -0.88
N=C(N)SCc1c(Cl)cccc1Cl | 0.32
COCCNC(=O)c1ccc2c(=O)n(Cc3ccc(Cl)cc3)c(SCc3cc(F)cc4c3OCOC4)nc2c1 | 0.62
CC1CS/C(=C(/C(=O)O)C(=O)/C=C/c2cccc(O)c2)S1 (stereo unspecified) | -5.4*
Cc1cc(C)c2cc(C(=O)NCCN3CCCCC3)[nH]c2c1 | 3.6
CCCc1ccc(S(=O)(=O)Nc2ccc(NC(C)=O)cc2)cc1 | 0.18
COc1cccc(OCC(=O)Nc2cccc(C(=O)O)c2C)c1 | 0.51
CCc1ccc(N2C(=O)c3sc4nnc(C)c(=O)n4c3C2=O)cc1 | -2.1*
COCCOC(=O)C1=C(C)NC(=O)NC1c1cn(-c2ccccc2)nc1-c1ccc(Br)cc1 (stereo unspecified) | 0.24
Cc1ccc(C)n1-c1ccc(SCC(=O)O)cc1 | -3.4
COC(CNC(=O)c1ccc2c(=O)n(Cc3ccco3)c(=S)[nH]c2c1)OC | -0.57
COc1cc(C(=O)NN2S(=O)(=O)c3ccccc3S2(=O)=O)cc(OC)c1OC | -0.55
O=C(NN1S(=O)(=O)c2ccccc2S1(=O)=O)c1cccc(F)c1 | -4.1*
N#CC1=C(N)NC(=S)C(C(N)=O)C1c1ccccc1 (stereo unspecified) | -4.5*
Cc1ccc(-c2cc3c4c(C)n(C)c(C)c4c(C)nn3c2)o1 | 0.25
CCOC(=O)c1c[nH]c(=S)[nH]c1=O | -7*
CCC(=O)N(C)C1(c2nnnn2-c2cccc(Cl)c2)CCCCC1 | -0.27
COc1ccccc1C(=O)OC1CCN(C)CC1 | 0.055
CCCNC(=O)Cc1ncn[nH]1 | 1.9
COc1ccc2[nH]cc(CCNC(=O)OCCC3=CCC4CC3C4(C)C)c2c1 (stereo unspecified) | -0.2
SMILES | CapD inh
O=C(NN1S(=O)(=O)c2ccccc2S1(=O)=O)c1cscn1 | -6*
COC(=O)C(C)Nc1ccc(C)cc1 (stereo unspecified) | 1.4
COC(=O)CN1C(=S)N(C)C(=O)/C1=C/c1ccco1 | -4.1*
O=C(CSc1n[nH]c(-c2ccco2)n1)N1CCCCC1 | 0.16
O=c1c2ccccc2nc(SCc2cc(F)cc3c2OCOC3)n1NS(=O)(=O)c1ccc(Cl)cc1 | 0.15
O=C(NN1S(=O)(=O)c2ccccc2S1(=O)=O)c1cc(-c2ccccc2)n[nH]1 | -2.6
O=C(NNc1ccccc1)c1cccs1 | -0.095
O=C(OC1CCN(c2ccc([N+](=O)[O-])cc2)CC1)c1ccc(Cl)cc1 | -0.57
O=C(NCc1ccccc1)Nc1ccccc1 | -0.62
COc1cc(NC(=O)c2ccc(C(=O)C(F)(F)F)cc2)c(Cl)cc1Cl | -0.52
Cc1c(C(=O)Nc2ccc3c(c2)OCO3)sc2ncnc(N3CCc4ccccc4C3)c12 | -0.01
CCC(Cc1ccccc1)NC(=O)c1ccc2c(c1)NC(=O)c1ccccc1S2 (stereo unspecified) | 0.4
O=C(OCCS(=O)(=O)c1ccc(C(F)(F)F)cn1)c1ccc(Cl)c(Cl)c1 | 0.055
O=C(NN1S(=O)(=O)c2ccccc2S1(=O)=O)c1cccc(Br)c1 | -3.7*
O=C(CCSc1ccc(Cl)cc1)NCc1ccncc1 | 0.24
S=c1[nH]nc(-c2cccnc2)n1/N=C/C=C/c1ccco1 | -2.5
Cc1cc(C(=O)O)ccc1-c1ccc(/C=C2\SC(=S)NC2=O)o1 | -9.4*
C=CCN1C(=O)/C(=C\c2ccc(-c3ccc(Cl)c([N+](=O)[O-])c3)o2)C(=O)NC1=S | -0.33
Cc1c(C(=O)/C=C/N(C)C)nnn1-c1ccc(Cl)c(Cl)c1 | 0.09
COc1ccc(N2C(=O)/C(=C/c3ccc(-c4ccc(Br)cc4)o3)C=C2c2ccccc2)cc1 | -0.77
O=C1OCCN1/N=C/c1ccc([N+](=O)[O-])o1 | -0.03
CCN(CC)c1ccc2cc(-c3nc(-c4ccc(Cl)cc4)cs3)c(=Nc3cccc(OC)c3)oc2c1 | -0.27
CC1=NN(c2ccccc2)C(=O)C1 | -0.89
NC(=O)Cn1ccn(Cc2ccc(Cl)cc2)c(=O)c1=O | -0.68
CC(=O)Nc1ccc(-n2c(C)ccc2C)c(C(=O)O)c1 | -4.8*
SMILES | CapD inh
N#CCC(=O)Nc1ccccc1Oc1ccccc1 | 0.16
CN1C(=O)C(=Cc2cccn2C(C)(C)C)C(=O)N(C)C1=S | 0.2
O=C(O)CN1C(=O)/C(=C\c2cccc([N+](=O)[O-])c2O)SC1=S | -3
O=C(O)c1cc2ccc(O)cc2oc1=O | 90
O=S(=O)(c1ccc(Cl)c(Cl)c1)N1CCN(c2c(Cl)cncc2Cl)CC1 | -1.2
O=C(O)c1ccc(N2CCCCC2)cc1 | -0.065
C=CCOc1ccc(NC(=O)c2ccc(C)cc2)cc1 | 0.075
Cc1csc(N)c1-c1nc2ccccc2s1 | 2.9
COC(=O)Oc1cc2oc(=O)sc2cc1Cl | -0.7
